# From PubChem BioAssay AID1159580 (chemical genetic matrix, 2015)
# The whole screen tested about 5,500 compounds, of which about 2,000 (36%) were called active. Not shown: some 18% with an inconclusive outcome. The list shows a part of the results. A number with no mark means an inactive call. No stated cut-off is given here; in the data, active means normalized growth mostly below about 0.91 (no sharp cut-off); inconclusive means no clear call, values can overlap the other calls; inactive means mostly above about 0.92.
# Test: chemical genetic growth profiling, strain panel (AID 1159580);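 further: tested at 20 µM; growth read once vehicle control cultures reached saturation at 30 °C; 1 = growth at the plate median or of vehicle wells; lower values mean less growth of the strain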
# Details: S. cerevisiae deletion strains, growth OD
structure (smiles),measurement,setting,value
O=C1c2ccccc2O[C@@H](c2ccccc2)[C@@H]1NC1CCCCC1,normalized growth,"locus YAR019C, strain CDC15, hits give low values",0.904
same,normalized growth,"locus YBL105C, strain PKC1, hits give low values",0.909
same,normalized growth,"locus YBR135W, strain CKS1, hits give low values",0.914
same,normalized growth,"locus YBR136W, strain MEC1, hits give low values",0.916
same,normalized growth,"locus YBR160W, strain CDC28, hits give low values",0.927
same,normalized growth,"locus YDL017W, strain CDC7, hits give low values",0.914
same,normalized growth,"locus YDL028C, strain MPS1, hits give low values",0.913
same,normalized growth,"locus YDL101C, strain DUN1, hits give low values",0.898 (active)
same,normalized growth,"locus YDL108W, strain KIN28, hits give low values",0.924
same,normalized growth,"locus YDL132W, strain cdc53, hits give low values",0.887 (active)
same,normalized growth,"locus YDL214C, strain PRR2, hits give low values",0.883
same,normalized growth,"locus YDR052C, strain DBF4, hits give low values",0.907 (active)
same,normalized growth,"locus YDR054C, strain cdc34, hits give low values",0.872 (active)
same,normalized growth,"locus YDR226W, strain ADK1, hits give low values",0.898
same,normalized growth,"locus YDR477W, strain SNF1, hits give low values",0.87
same,normalized growth,"locus YER123W, strain YCK3, hits give low values",0.843
same,normalized growth,"locus YER133W, strain GLC7, hits give low values",0.841
same,normalized growth,"locus YFL009W, strain cdc4, hits give low values",0.884 (active)
same,normalized growth,"locus YFL029C, strain CAK1, hits give low values",0.91
same,normalized growth,"locus YFR003C, strain YPI1, hits give low values",0.915
same,normalized growth,"locus YFR019W, strain FAB1, hits give low values",0.889
same,normalized growth,"locus YFR028C, strain CDC14, hits give low values",0.888 (active)
same,normalized growth,"locus YGR040W, strain KSS1, hits give low values",0.866
same,normalized growth,"locus YGR052W, strain FMP48, hits give low values",0.885
same,normalized growth,"locus YGR092W, strain DBF2, hits give low values",0.871
same,normalized growth,"locus YHR030C, strain SLT2, hits give low values",0.697 (active)
same,normalized growth,"locus YHR079C, strain IRE1, hits give low values",0.852
same,normalized growth,"locus YHR082C, strain KSP1, hits give low values",0.933
same,normalized growth,"locus YHR205W, strain SCH9, hits give low values",0.898
same,normalized growth,"locus YIL147C, strain SLN1, hits give low values",0.909
same,normalized growth,"locus YJL095W, strain BCK1, hits give low values",0.792
same,normalized growth,"locus YJL128C, strain PBS2, hits give low values",0.872
same,normalized growth,"locus YJL157C, strain FAR1, hits give low values",0.849
same,normalized growth,"locus YJR016C, strain ILV3, hits give low values",0.898 (active)
same,normalized growth,"locus YJR066W, strain TOR1 (second series), hits give low values",0.771
same,normalized growth,"locus YJR066W, strain TOR1, hits give low values",0.888
same,normalized growth,"locus YKL048C, strain ELM1, hits give low values",0.901
same,normalized growth,"locus YKL067W, strain YNK1, hits give low values",0.903
same,normalized growth,"locus YKL101W, strain HSL1, hits give low values",0.906
same,normalized growth,"locus YKL193C, strain SDS22, hits give low values",0.902
same,normalized growth,"locus YKL203C, strain TOR2, hits give low values",0.922
same,normalized growth,"locus YLR113W, strain HOG1, hits give low values",0.747 (active)
same,normalized growth,"locus YLR133W, strain CKI1, hits give low values",0.897
same,normalized growth,"locus YLR403W, strain SFP1, hits give low values",0.849
same,normalized growth,"locus YML070W, strain DAK1, hits give low values",0.871
same,normalized growth,"locus YMR001C, strain CDC5, hits give low values",0.901
same,normalized growth,"locus YMR205C, strain PFK2 (second series), hits give low values",0.878
same,normalized growth,"locus YMR277W, strain FCP1, hits give low values",0.905
same,normalized growth,"locus YNL006W, strain LST8, hits give low values",0.906 (active)
same,normalized growth,"locus YNL020C, strain ARK1, hits give low values",0.901
same,normalized growth,"locus YNL161W, strain CBK1, hits give low values",0.9
same,normalized growth,"locus YNL183C, strain NPR1, hits give low values",0.941
same,normalized growth,"locus YNL207W, strain RIO2, hits give low values",0.898
same,normalized growth,"locus YNL222W, strain SSU72, hits give low values",0.919
same,normalized growth,"locus YNL307C, strain MCK1 (second series), hits give low values",0.904
same,normalized growth,"locus YOL078W, strain AVO1, hits give low values",0.9
same,normalized growth,"locus YOL136C, strain PFK27, hits give low values",0.887
same,normalized growth,"locus YOR061W, strain CKA2, hits give low values",0.867
same,normalized growth,"locus YOR119C, strain RIO1, hits give low values",0.945
same,normalized growth,"locus YOR231W, strain MKK1, hits give low values",0.874
same,normalized growth,"locus YOR329C, strain SCD5, hits give low values",0.909
same,normalized growth,"locus YPL031C, strain PHO85, hits give low values",0.867
same,normalized growth,"locus YPL153C, strain RAD53, hits give low values",0.864
same,normalized growth,"locus YPL204W, strain HRR25, hits give low values",0.843
same,normalized growth,"locus YPL209C, strain IPL1, hits give low values",0.917
same,normalized growth,"locus YPL256C, strain CLN2, hits give low values",0.858
same,normalized growth,"locus YPR025C, strain CCL1, hits give low values",0.914
same,normalized growth,"locus YPR106W, strain ISR1, hits give low values",0.91
same,normalized growth,"locus YPR111W, strain DBF20, hits give low values",0.92
same,normalized growth,"strain NNK1, hits give low values",0.905
same,normalized growth,"strain TSCII, hits give low values",0.881
